# Reference: the supplement of paper PMC8728848
# About 410 targets per protein were measured; listed, in parts, are those with the strongest signals and a random draw of the rest.
# Key:
# Test in all cases: glycan array binding signal (z-score within array); higher = stronger binding
# Conditions in all cases: glycan notation: IUPAC condensed, linker removed
# [1] = molecular target: Fuc(a1-2)Gal(b1-3)GlcNAc(b1-2)Man(a1-3)[Fuc(a1-2)Gal(b1-3)GlcNAc(b1-2)Man(a1-6)]Man(b1-4)GlcNAc(b1-4)[Fuc(a1-6)]GlcNAc
# In short: (§1)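 Glycan array binding is given as a within-array Z-score, which can be read as non-binding when negative. The arrays, 3228 of them, came from the Consortium for Functional Glycomics database and were retained only where the protein sequence was available. Z-scores were averaged across arrays of the same protein sequence at different concentrations or buffers and across linkers.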
# [2] = molecular target: Fuc(a1-2)Gal(b1-3)GlcNAc(b1-3)[Fuc(a1-2)Gal(b1-3)GlcNAc(b1-6)]GalNAc
# In short: as §1
# [3] = molecular target: Fuc(a1-2)Gal(b1-3)[Fuc(a1-4)]GlcNAc(b1-3)[Gal(b1-4)GlcNAc(b1-6)]Gal(b1-4)Glc
# In short: as §1
# [4] = molecular target: Fuc(a1-2)Gal(b1-4)GlcNAc(b1-3)Gal(b1-4)GlcNAc(b1-2)Man(a1-3)[Fuc(a1-2)Gal(b1-4)GlcNAc(b1-3)Gal(b1-4)GlcNAc(b1-2)Man(a1-6)]Man(b1-4)GlcNAc(b1-4)GlcNAc
# In short: as §1
# [5] = molecular target: Fuc(a1-2)[Gal(a1-3)]Gal(b1-4)GlcNAc
# In short: as §1
# [6] = molecular target: Fuc(a1-2)[Gal(a1-3)]Gal(b1-4)GlcNAc(b1-3)[Fuc(a1-2)[Gal(a1-3)]Gal(b1-4)GlcNAc(b1-6)]GalNAc
# In short: as §1
# [7] = molecular target: Fuc(a1-2)[GalNAc(a1-3)]Gal(b1-3)GlcNAc(b1-6)GalNAc
# In short: as §1
# [8] = molecular target: Fuc(a1-3)[Gal(b1-4)]GlcNAc(b1-3)GalNAc
# In short: as §1
# Fuc(a1-4)GlcNAc = molecular target: Fuc(a1-4)GlcNAc
# In short: as §1
# Fuc(b1-3)GlcNAc = molecular target: Fuc(b1-3)GlcNAc
# In short: as §1
# [9] = molecular target: Gal(a1-3)Gal(b1-4)[Fuc(a1-3)]GlcNAc(b1-2)Man(a1-3)[Gal(a1-3)Gal(b1-4)[Fuc(a1-3)]GlcNAc(b1-2)Man(a1-6)]Man(b1-4)GlcNAc(b1-4)GlcNAc
# In short: as §1
# Gal(a1-4)GlcNAc = molecular target: Gal(a1-4)GlcNAc
# In short: as §1
# [10] = molecular target: Gal(b1-3)GlcNAc(a1-6)Gal(b1-4)GlcNAc
# In short: as §1
# [11] = molecular target: Gal(b1-4)GlcNAc(b1-3)Gal(b1-3)GalNAc
# In short: as §1
# [12] = molecular target: Gal(b1-4)GlcNAc(b1-3)Gal(b1-3)GlcNAc
# In short: as §1
# [13] = molecular target: Gal(b1-4)GlcNAc(b1-3)Gal(b1-4)GlcNAc(b1-2)[Gal(b1-4)GlcNAc(b1-3)Gal(b1-4)GlcNAc(b1-6)]Man(a1-6)[Gal(b1-4)GlcNAc(b1-3)Gal(b1-4)GlcNAc(b1-2)Man(a1-3)]Man(b1-4)GlcNAc(b1-4)GlcNAc
# In short: as §1
# [14] = molecular target: Gal(b1-4)GlcNAc(b1-3)Gal(b1-4)GlcNAc(b1-3)Gal(b1-4)GlcNAc(b1-3)Gal(b1-4)GlcNAc(b1-2)[Gal(b1-4)GlcNAc(b1-3)Gal(b1-4)GlcNAc(b1-3)Gal(b1-4)GlcNAc(b1-3)Gal(b1-4)GlcNAc(b1-6)]Man(a1-6)[Gal(b1-4)GlcNAc(b1-3)Gal(b1-4)GlcNAc(b1-3)Gal(b1-4)GlcNAc(b1-3)Gal(b1-4)GlcNAc(b1-2)Man(a1-3)]Man(b1-4)GlcNAc(b1-4)[Fuc(a1-6)]GlcNAc
# In short: as §1
# [15] = molecular target: Gal(b1-4)GlcNAc(b1-3)Gal(b1-4)GlcNAc(b1-3)Gal(b1-4)GlcNAc(b1-3)Gal(b1-4)GlcNAc(b1-3)Gal(b1-4)GlcNAc(b1-2)Man(a1-3)[Gal(b1-4)GlcNAc(b1-3)Gal(b1-4)GlcNAc(b1-3)Gal(b1-4)GlcNAc(b1-3)Gal(b1-4)GlcNAc(b1-3)Gal(b1-4)GlcNAc(b1-2)Man(a1-6)]Man(b1-4)GlcNAc(b1-4)[Fuc(a1-6)]GlcNAc
# In short: as §1
# [16] = molecular target: Gal3S(b1-3)[Fuc(a1-4)]GlcNAc
# In short: as §1
# Gal3S(b1-4)Glc = molecular target: Gal3S(b1-4)Glc
# In short: as §1
# [17] = molecular target: Gal3S(b1-4)[Fuc(a1-3)]GlcNAc6S
# In short: as §1
# [18] = molecular target: GalNAc(a1-3)GalNAc(b1-3)Gal(a1-4)Gal(b1-4)GlcNAc
# In short: as §1
# Glc(b1-6)Glc = molecular target: Glc(b1-6)Glc
# In short: as §1
# [19] = molecular target: GlcNAc(a1-4)Gal(b1-4)GlcNAc(b1-3)Gal(b1-4)[Fuc(a1-3)]GlcNAc(b1-3)Gal(b1-4)[Fuc(a1-3)]GlcNAc
# In short: as §1
# [20] = molecular target: GlcNAc(b1-2)Man(a1-3)[GlcNAc(b1-2)Man(a1-6)]Man(b1-4)GlcNAc(b1-4)GlcNAc
# In short: as §1
# Kdn(a2-3)Gal(b1-3)GlcNAc = molecular target: Kdn(a2-3)Gal(b1-3)GlcNAc
# In short: as §1
# [21] = molecular target: Man(a1-2)Man(a1-3)[Man(a1-2)Man(a1-6)]Man
# In short: as §1
# [22] = molecular target: Man(a1-2)Man(a1-3)[Man(a1-6)]Man(a1-6)[Man(a1-2)Man(a1-3)]Man(b1-4)GlcNAc(b1-4)GlcNAc
# In short: as §1
# [23] = molecular target: Man(a1-2)Man(a1-6)[Man(a1-3)]Man(a1-6)[Man(a1-2)Man(a1-2)Man(a1-3)]Man
# In short: as §1
# [24] = molecular target: Neu5Ac(a2-3)Gal(b1-3)[GlcNAc(b1-6)]GalNAc
# In short: as §1
binder,measurement,setting,value
"BC2LB (Burholderia cenocepacia), B4EH85_BURCJ (protein) MGSSHHHHHHSSGENLYFQGHMSQPFTHDDLYALLQLAGNDATAVQANGDQAVLDRMRQFMTAQLVEKLPQYDVFVDIATIPYSFDVGSWQNKVKTDAAGEVVACTVTWAGAPGVLPGAAAKFGVGAVVNYFSKATPH",glycan array binding signal (z-score),[1],-0.135
same,glycan array binding signal (z-score),[2],-0.166
same,glycan array binding signal (z-score),[3],-0.251
same,glycan array binding signal (z-score),[4],0.245
same,glycan array binding signal (z-score),[5],-0.238
same,glycan array binding signal (z-score),[6],6.98
same,glycan array binding signal (z-score),[7],7.53
same,glycan array binding signal (z-score),[8],0.001
same,glycan array binding signal (z-score),Fuc(a1-4)GlcNAc,2.88
same,glycan array binding signal (z-score),Fuc(b1-3)GlcNAc,1.63
same,glycan array binding signal (z-score),[9],0.053
same,glycan array binding signal (z-score),Gal(a1-4)GlcNAc,-0.101
same,glycan array binding signal (z-score),[10],-0.227
same,glycan array binding signal (z-score),[11],-0.131
same,glycan array binding signal (z-score),[12],-0.143
same,glycan array binding signal (z-score),[13],11.3
same,glycan array binding signal (z-score),[14],-0.198
same,glycan array binding signal (z-score),[15],0.012
same,glycan array binding signal (z-score),[16],0.995
same,glycan array binding signal (z-score),Gal3S(b1-4)Glc,1.52
same,glycan array binding signal (z-score),[17],0.149
same,glycan array binding signal (z-score),[18],-0.055
same,glycan array binding signal (z-score),Glc(b1-6)Glc,0.216
same,glycan array binding signal (z-score),[19],1.79
same,glycan array binding signal (z-score),[20],-0.234
same,glycan array binding signal (z-score),Kdn(a2-3)Gal(b1-3)GlcNAc,-0.201
same,glycan array binding signal (z-score),[21],-0.345
same,glycan array binding signal (z-score),[22],-0.397
same,glycan array binding signal (z-score),[23],-0.2
same,glycan array binding signal (z-score),[24],-0.242
